Potency and affinity values are given separately. Inconclusive results are not listed. Calls of active or inactive are those of the source.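 The calls were made as follows: active = fitted half-maximal concentration no higher than twice the top tested dose, in every repeat run; inconclusive = repeat runs disagree, poor fit, or flat partial inhibition; inactive = the rest.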
Target: Endoplasmic reticulum aminopeptidase 1 (Homo sapiens) (UniProt Q9NZ08)
Test: ERAP1 aminopeptidase inhibitors, dose response, biochemical, cherry-pick, set 2, plate reader (AID 743314);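 also: 0% = neutral control wells and -100% = L-leucinethiol positive control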
Settings: Recombinant ERAP1, Leu-AMC fluorescence, 60 min; series mostly up to 11 µM; activity change, negative = inhibition: at the top concentration

Sequence of Endoplasmic reticulum aminopeptidase 1 (Homo sapiens) (Q9NZ08 whole entry, looked up): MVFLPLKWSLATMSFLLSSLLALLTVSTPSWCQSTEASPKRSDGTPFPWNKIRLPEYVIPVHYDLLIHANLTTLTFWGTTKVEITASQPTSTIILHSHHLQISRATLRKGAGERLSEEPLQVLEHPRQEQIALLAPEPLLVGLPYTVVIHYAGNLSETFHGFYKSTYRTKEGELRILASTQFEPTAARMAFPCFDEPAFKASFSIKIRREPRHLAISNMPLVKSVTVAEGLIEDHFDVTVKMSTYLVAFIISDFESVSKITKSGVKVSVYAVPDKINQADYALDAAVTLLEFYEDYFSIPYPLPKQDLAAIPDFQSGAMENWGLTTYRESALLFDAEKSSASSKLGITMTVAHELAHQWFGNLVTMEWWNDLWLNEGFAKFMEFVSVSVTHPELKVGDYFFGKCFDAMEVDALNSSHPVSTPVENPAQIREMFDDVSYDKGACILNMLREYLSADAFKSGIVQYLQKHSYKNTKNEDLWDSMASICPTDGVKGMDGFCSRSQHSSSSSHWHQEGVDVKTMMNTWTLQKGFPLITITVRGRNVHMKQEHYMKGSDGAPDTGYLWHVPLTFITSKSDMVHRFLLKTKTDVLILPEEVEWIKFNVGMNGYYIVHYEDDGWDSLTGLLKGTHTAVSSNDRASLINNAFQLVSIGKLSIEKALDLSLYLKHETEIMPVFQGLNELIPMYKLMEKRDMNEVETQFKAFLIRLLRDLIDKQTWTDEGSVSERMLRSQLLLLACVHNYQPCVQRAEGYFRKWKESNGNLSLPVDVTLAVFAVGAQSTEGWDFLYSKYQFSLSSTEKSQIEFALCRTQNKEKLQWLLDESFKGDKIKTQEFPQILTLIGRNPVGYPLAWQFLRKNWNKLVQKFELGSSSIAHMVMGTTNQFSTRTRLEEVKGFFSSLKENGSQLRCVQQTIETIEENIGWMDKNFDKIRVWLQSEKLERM

Activity change, negative = inhibition, inactive:
CCOC(=O)c1nnn(CC(=O)Nc2ccccc2)c1C(=O)OCC -2.98%
CCN(CC)CCCN=C1N[C@@H](c2ccccc2)C(C(=O)OC)=C(C)N1CC -11.5%
C[C@H]1CCCCO[C@@H](CN(C)C)[C@@H](C)CN([C@@H](C)CO)C(=O)c2cc(NS(=O)(=O)c3ccc(Cl)cc3)ccc2O1 53%
CCN(C(=O)COC(=O)c1cnc(C)cn1)C1CCS(=O)(=O)C1 (stereo not given) -8.22%
O=C(CNC(=O)OCc1ccccc1)Nc1ccc(F)cc1 -11.2%
